# Measurements published in PubChem BioAssay AID1671202 (University of Kansas High Throughput Screening Laboratory, 2021).
# Values joined by “and” are separate entries in the source; they are usually repeats but may differ in a detail not shown here. Equal entries are not always repeated. Among all 190,000 compounds or so, about 6,900 (3.6%) were called active. No stated cut-off is given here; in the data, active means inhibition above about 50%; inactive means the rest. Only a selection was taken, and actives are over-represented in it overall.
# Target: Huntingtin (Homo sapiens) (UniProt P42858)
# Experiment: mutant huntingtin-calmodulin interaction inhibitors – biochemical, AlphaScreen, primary screen (AID 1671202);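 further: 0% = both proteins with DMSO and 100% = one protein alone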
# Settings: AlphaScreen His-mHTT/GST-CaM binding, luminescence; at 15 µM, active compounds read high
# Sequence of Huntingtin (Homo sapiens) (P42858 whole entry, looked up, stated change not applied): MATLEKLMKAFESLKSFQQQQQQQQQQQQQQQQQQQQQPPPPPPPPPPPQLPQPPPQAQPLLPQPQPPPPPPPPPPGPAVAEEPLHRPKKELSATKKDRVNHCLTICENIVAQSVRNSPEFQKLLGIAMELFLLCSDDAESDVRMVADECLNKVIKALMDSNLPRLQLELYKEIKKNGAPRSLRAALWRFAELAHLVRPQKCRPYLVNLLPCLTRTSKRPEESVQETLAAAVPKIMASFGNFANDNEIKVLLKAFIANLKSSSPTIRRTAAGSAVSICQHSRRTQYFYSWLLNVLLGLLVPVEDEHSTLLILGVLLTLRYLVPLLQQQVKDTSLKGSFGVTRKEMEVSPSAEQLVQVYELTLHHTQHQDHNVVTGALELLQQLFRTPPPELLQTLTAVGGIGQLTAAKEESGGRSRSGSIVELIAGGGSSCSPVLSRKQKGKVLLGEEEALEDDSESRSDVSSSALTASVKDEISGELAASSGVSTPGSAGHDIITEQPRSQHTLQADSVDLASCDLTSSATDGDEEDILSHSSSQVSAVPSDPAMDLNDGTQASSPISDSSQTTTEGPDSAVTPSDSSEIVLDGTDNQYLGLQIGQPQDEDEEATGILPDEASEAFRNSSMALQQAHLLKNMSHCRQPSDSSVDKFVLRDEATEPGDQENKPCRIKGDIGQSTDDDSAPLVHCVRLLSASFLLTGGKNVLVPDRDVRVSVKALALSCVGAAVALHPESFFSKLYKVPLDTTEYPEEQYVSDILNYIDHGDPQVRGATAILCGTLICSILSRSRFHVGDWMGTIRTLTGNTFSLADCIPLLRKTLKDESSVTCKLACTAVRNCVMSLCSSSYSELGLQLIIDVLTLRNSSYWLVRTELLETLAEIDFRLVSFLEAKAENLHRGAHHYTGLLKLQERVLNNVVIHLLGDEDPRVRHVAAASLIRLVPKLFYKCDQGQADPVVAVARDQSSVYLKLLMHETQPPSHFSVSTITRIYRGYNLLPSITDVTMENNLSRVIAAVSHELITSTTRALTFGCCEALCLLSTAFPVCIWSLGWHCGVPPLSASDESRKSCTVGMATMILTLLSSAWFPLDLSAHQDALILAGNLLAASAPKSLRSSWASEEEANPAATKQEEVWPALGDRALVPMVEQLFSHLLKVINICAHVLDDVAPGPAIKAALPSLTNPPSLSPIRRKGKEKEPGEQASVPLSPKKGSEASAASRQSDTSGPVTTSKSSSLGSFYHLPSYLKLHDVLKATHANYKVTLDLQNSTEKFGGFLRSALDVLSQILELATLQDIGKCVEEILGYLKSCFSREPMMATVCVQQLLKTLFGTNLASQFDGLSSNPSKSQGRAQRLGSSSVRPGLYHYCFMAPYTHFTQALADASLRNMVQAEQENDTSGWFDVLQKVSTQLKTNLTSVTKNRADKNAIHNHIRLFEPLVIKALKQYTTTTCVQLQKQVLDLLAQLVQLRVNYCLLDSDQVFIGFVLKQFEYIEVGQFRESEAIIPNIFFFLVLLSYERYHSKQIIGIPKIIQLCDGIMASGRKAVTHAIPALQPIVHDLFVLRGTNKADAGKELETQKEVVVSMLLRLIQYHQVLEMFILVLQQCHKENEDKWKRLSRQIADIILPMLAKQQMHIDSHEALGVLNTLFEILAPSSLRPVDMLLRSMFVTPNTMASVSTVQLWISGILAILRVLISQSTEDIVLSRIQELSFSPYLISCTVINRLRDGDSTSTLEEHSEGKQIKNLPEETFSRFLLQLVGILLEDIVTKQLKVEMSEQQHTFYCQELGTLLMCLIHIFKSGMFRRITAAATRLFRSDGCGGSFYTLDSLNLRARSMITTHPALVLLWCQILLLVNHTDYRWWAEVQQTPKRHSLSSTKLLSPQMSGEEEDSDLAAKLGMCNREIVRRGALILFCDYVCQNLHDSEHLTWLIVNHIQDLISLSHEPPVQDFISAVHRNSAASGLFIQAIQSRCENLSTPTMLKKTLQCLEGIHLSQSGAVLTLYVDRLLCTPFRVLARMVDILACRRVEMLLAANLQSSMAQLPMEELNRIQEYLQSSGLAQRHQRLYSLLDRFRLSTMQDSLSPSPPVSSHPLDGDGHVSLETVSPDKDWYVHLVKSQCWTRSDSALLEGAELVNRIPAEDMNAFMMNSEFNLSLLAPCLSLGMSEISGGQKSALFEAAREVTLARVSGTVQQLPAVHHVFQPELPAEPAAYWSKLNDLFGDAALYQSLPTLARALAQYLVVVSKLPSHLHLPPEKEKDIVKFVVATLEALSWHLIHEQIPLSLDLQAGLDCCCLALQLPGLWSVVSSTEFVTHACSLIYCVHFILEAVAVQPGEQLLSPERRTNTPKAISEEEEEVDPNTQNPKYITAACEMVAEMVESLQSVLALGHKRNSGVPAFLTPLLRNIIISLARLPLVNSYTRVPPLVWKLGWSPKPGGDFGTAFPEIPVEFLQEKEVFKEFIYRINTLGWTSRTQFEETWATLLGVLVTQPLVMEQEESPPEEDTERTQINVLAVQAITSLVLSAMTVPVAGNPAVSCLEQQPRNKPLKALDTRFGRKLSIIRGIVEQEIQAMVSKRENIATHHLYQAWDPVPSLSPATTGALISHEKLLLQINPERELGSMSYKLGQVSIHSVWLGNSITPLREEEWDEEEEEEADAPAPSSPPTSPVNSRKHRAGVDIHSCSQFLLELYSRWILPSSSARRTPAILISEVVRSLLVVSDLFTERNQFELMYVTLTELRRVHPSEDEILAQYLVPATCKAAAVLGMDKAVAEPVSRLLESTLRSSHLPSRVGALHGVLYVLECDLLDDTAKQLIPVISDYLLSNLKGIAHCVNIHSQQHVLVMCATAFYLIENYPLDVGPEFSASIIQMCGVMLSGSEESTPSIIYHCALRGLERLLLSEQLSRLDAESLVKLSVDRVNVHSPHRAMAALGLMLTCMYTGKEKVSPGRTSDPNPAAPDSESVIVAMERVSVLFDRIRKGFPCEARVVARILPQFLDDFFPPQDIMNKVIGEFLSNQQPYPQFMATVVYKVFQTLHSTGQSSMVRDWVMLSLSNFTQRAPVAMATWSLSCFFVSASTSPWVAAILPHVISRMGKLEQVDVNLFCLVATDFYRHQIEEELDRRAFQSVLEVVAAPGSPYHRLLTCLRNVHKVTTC
row,Structure (SMILES),inhibition
1,COc1cccc2cc(-c3cc(=O)oc4cc5c(cc34)CCCC5)oc12,-2.8% (inactive)
2,CCOc1ccc(CC(=O)N2CC3CC2CC3NC(=O)c2ccccc2)cc1 (configuration not stated),5.36% (inactive)
3,N#Cc1ccc(C(=O)N2CCC(COc3ccc(C(=O)N4CCCC4)cc3)CC2)cc1,3.57% (inactive)
4,COc1ccc(S(=O)(=O)CCC(=O)Nc2ccccc2C(F)(F)F)cc1,1% (inactive)
5,CCC(=O)NCc1csc(C2CCCN(C(=O)C(C)(C)C)C2)n1 (configuration not stated),1.52% (inactive)
6,O=C(Nc1cccc(NC(=O)c2ccccc2[N+](=O)[O-])c1)c1ccccc1Cl,5% (inactive)
7,O=C(N=c1sccn1CC(=O)N1CCCC1)c1ccccc1Cl,7% (inactive)
8,Cc1cc(C(=O)N2CC(C(=O)Nc3cccc(NS(C)(=O)=O)c3)C2)no1,-19.8% (inactive)
9,COc1ccc(C2C=C(c3ccc(C)cc3)Nc3nnnn32)cc1 (configuration not stated),-16% (inactive)
10,CC1C(=O)N(Cc2cn(CC3CCCCC3)nn2)CCS(=O)(=O)N1Cc1ccc(-c2cccc(N(C)C)c2)cc1 (configuration not stated),65.9% (active)
11,Cc1ccc(C)c(CNC(=O)c2cc3n(n2)CCCN(Cc2ccc(F)cc2)C3=O)c1,50.5% (active)
12,Cc1ccc(S(=O)(=O)CCC(=O)Nc2c(F)cccc2F)cc1,0% (inactive)
13,CCCCN1CCN(C(=O)c2cn3cc(C)ccc3n2)CC1,0.1% (inactive)
14,O=C(CNc1ccccc1-c1nc2ccccc2[nH]c1=O)NC1CCCCCCC1,-7% (inactive)
15,N#Cc1ccc(C2=COC3(CCCN(C(=O)c4ccccc4)C3)C2)cc1 (configuration not stated),2.5% (inactive)
16,O=C(NCc1ccc2c(c1)OCO2)C1CCc2sc(C(=O)N3CCOCC3)cc2C1 (configuration not stated),-0.39% (inactive)
17,CCOc1ccc(NC(=O)c2ccc(F)c(S(=O)(=O)NC3CCCCCC3)c2)cc1,11% (inactive)
18,CCN1C(=O)CCc2cc(NC(=O)c3sccc3C)ccc21,-2.8% (inactive)
19,O=[N+]([O-])c1ccc(Oc2ccc(Cl)c3cccnc23)c(Cl)c1,-1% (inactive)
20,Cc1cc(O)c(CN2CCCCC2)c2c1C(=O)C(=Cc1ccncc1)O2,10% (inactive)
21,COc1ccccc1Oc1ncnc2scc(-c3ccc(F)cc3)c12,-1% (inactive)
22,N#C/C(=C\C=C\c1ccccc1)c1nc2ccccc2[nH]1,75% (active) and 58% (active)
23,Cc1noc(C)c1S(=O)(=O)N1CCC(CC(=O)N2CCN(C(=O)C3CC3)CC2)CC1,5.24% (inactive)

row,Structure (SMILES),inhibition
1,COCCN=C1Nc2ccccc2NC12CCCN(S(=O)(=O)c1cccc(OC)c1)C2 (configuration not stated),11.2% (inactive)
2,Cc1ccc(C(=O)N2CCc3sc(C(=O)NCCC(C)C)cc3C2)cc1,-0.52% (inactive)
3,COc1ccc(OC)c(Nc2ncc3c(n2)CCN(Cc2ccccc2)C3)c1,10.5% (inactive)
4,O=C(c1ccc(F)c(F)c1)N1CCN(c2nnc3ccccn23)CC1,-6.3% (inactive)
5,Cc1ccc(C2CC(c3cccc(F)c3)=NN2C(=O)CN2CCOCC2)cc1 (configuration not stated),67.8% (active)
6,CC1CC(C)CN(S(=O)(=O)c2ccc(C(=O)Nc3nc(-c4ccccn4)cs3)cc2)C1 (configuration not stated),17% (inactive)
7,CCOc1ccccc1C(=O)Nc1nn(C)c2c1C(c1cccs1)CC(=O)N2 (configuration not stated),100% (active)
8,CCOc1ccccc1NC(=O)N1CCC(N2CCN(Cc3ccccc3)C2=O)CC1,4.68% (inactive)
9,COc1cc2c(cc1OC)C(COc1cc(C)cc(C)c1)N(C(=O)CC1CCCCC1)CC2 (configuration not stated),32% (inactive)
10,O=C(CCCn1c2ccccc2c(=O)c2ccccc21)Nc1ccc(C(F)(F)F)cn1,23% (inactive)
11,COc1cc(CN2CCc3nc(N4CCCC4)ncc3C2)cc(OC)c1OC,11.5% (inactive)
12,COc1cc(OC)c2c(c1)OC(=O)CC2c1cc(OC)c(OC)c(OC)c1 (configuration not stated),3.2% (inactive)
13,COc1ccc(C2CC(O)(C#Cc3ccccc3)C(C)C(c3ccc(OC)cc3)N2)cc1 (configuration not stated),100% (active)
14,COc1cccc(C(=O)N2CCc3c(c(C(=O)NCc4cccc(C)c4)nn3C)C2)c1,66.6% (active)
15,CC1(C)CC(=O)C2=C(C1)Nc1ccc3ncccc3c1C2c1ccccc1C(F)(F)F (configuration not stated),4% (inactive)
16,O=C(c1ccc([N+](=O)[O-])cc1)N1CCN(c2cccc(Cl)c2)CC1,13.1% (inactive)
17,COc1nccnc1NS(=O)(=O)c1ccc(NC(=O)c2ccc(C(C)(C)C)cc2)cc1,13.2% (inactive)
18,O=C1CC[C@@H]2CC3(C[C@@H]4CCN1[C@H]24)Nc1cc([N+](=O)[O-])ccc1NC3=NC1CCCCC1 (some centres not stated),57.5% (active)
19,COc1cc(/C=C2/C(=O)N(c3ccc(Cl)c(Cl)c3)N=C2C)cc(Br)c1O,75% (active)
20,COc1cc(C=Nc2oc(C)c(C)c2C#N)ccc1O,6% (inactive)
21,O=C(NC(Nc1cccc([N+](=O)[O-])c1)C(Cl)(Cl)Cl)c1ccc(Br)cc1 (configuration not stated),76% (active)
22,O=C(CCn1c(=O)c2sccc2n(Cc2cccc(Cl)c2)c1=O)NCc1ccccc1,-2% (inactive)
23,COc1ccc(C(CC(=O)N2CCN(c3ccccc3)CC2)c2c(O)cc(OC)cc2OC)cc1 (configuration not stated),34.4% (inactive)

row,Structure (SMILES),inhibition
1,COc1ccc(C)cc1NC(=O)C1CN(C(=O)c2ccncc2)CC12CCCCC2 (configuration not stated),41.7% (inactive)
2,O=C(NCc1cccs1)C1CCN(c2nccn3nc(-c4ccccc4)cc23)CC1,18.6% (inactive)
3,O=C(NCc1ccccc1)c1ccccn1,-4.7% (inactive)
4,Cn1cccc1C(=O)N1CCc2nc3cc(-c4ccccc4)[nH]n3c(=O)c2C1,25.2% (inactive)
5,O=C1NC2(CCN(C(=O)c3ccccc3)CC2)Nc2cc(Cl)ccc21,-7.3% (inactive)
6,COc1cccc(C2CC(c3cc(Br)ccc3F)n3nnnc3N2)c1 (configuration not stated),4.06% (inactive)
7,CC(=O)c1nc2sc(C)c(C)c2[nH]1,-3.74% (inactive)
8,Cc1cc(C)nc(SCC(=O)c2ccc(Cl)cc2)n1,1.3% (inactive)
9,O=C1CSC(c2ccc(F)cc2)N1c1ccc(Br)cc1 (configuration not stated),-18% (inactive)
10,Cc1ccc(F)cc1NC(=O)Cc1nn(C)c(=O)c2ccccc12,3% (inactive)
11,O=C(Nc1ccc(F)cc1)c1cc(S(=O)(=O)NCc2ccc(F)cc2)ccc1F,-3% (inactive)
12,CCCC(O)=C1C(=O)CC(C)(C)CC1=Nc1cccc([N+](=O)[O-])c1,-1.5% (inactive)
13,Cc1ccc(S(=O)(=O)Nc2cc(S(=O)(=O)O)c(N)c3c2C(=N)c2ccccc2C3=O)cc1,94% (active)
14,O=C1/C(=C/c2ccc3c(c2)OCO3)CCC/C1=C\c1ccc2c(c1)OCO2,58% (active)
15,COc1ccc(C2CC(C(F)(F)F)n3ncc(C(=O)Nc4ccc(C)c(C)c4)c3N2)cc1OC (configuration not stated),53% (active)
16,Cc1ccc2[nH]cc(CCN3CC(C(=O)Nc4ccc(Br)cc4)CC3=O)c2c1 (configuration not stated),53.5% (active)
17,COc1ccc(N2C(=O)C3CCCN3C2c2cccs2)cc1 (configuration not stated),-7.68% (inactive)
18,Cn1nc(COc2ccccc2)c2c1CCN(C(=O)Nc1ccc(F)cc1F)C2,22.3% (inactive)
19,COc1ccccc1C(=O)N1CCC(c2nc(C(=O)N3CCOCC3)c(C)o2)CC1,-6.99% (inactive)
20,Cc1cc2c(N3CCC(C(=O)Nc4cccc(F)c4)CC3)nccc2s1,45.2% (inactive)
21,CCOC1CCc2oc(-c3ccsc3)c(C#CC(C)(C)O)c21 (configuration not stated),11.3% (inactive)
22,CCN(CC)CCCNc1c(CCC#N)c(C)c(C#N)c2nc3ccccc3n12,4% (inactive)
23,COc1ccc(C2=NC3(CCN(CC(=O)NCc4ccc(C)cc4)CC3)NC2=O)cc1,18.4% (inactive)

row,Structure (SMILES),inhibition
1,CCNC(=O)N(C)CC(=O)N1N=C(c2ccccc2F)CC1c1ccc(C)cc1 (configuration not stated),24.6% (inactive)
2,CN(C)c1ccc(C(O)(c2ccccc2)c2ccccc2)cc1,76% (active)
3,O=C(Nc1ccc(N2CCOCC2)cc1)c1cccc(Br)c1,-1.7% (inactive)
4,Cc1ccc2occ(C3Nc4cc(C)c(C)cc4NC4=C3C(=O)CC(C)(C)C4)c(=O)c2c1 (configuration not stated),19% (inactive)
5,Cc1cccc(-n2nc3c(c2NC(=O)c2ccc(Br)o2)CSC3)c1C,24% (inactive)
6,COCCCN1COc2ccc3c(=O)c(Oc4ccc(OC)cc4)coc3c2C1,-5.5% (inactive) and 3.6% (inactive)
7,O=C(CCCn1cccc1)Nc1nc(-c2ccco2)cs1,28.4% (inactive)
8,COc1ccc(-c2nc(SCC(=O)Nc3ccc(OC(F)(F)F)cc3)[nH]c(=O)c2C#N)cc1,14% (inactive)
9,O=C(N1CCCC1)C12CC3CC(C1)CC(c1ccccc1)(C3)C2,2.5% (inactive)
10,Cc1ccccc1-c1noc(C2CCCN2C(=O)NCc2ccc(F)cc2)n1 (configuration not stated),68.5% (active)
11,COc1ccc(CCNC(=O)COc2ccccc2Br)cc1OC,1.8% (inactive) and -8.4% (inactive)
12,COc1cccc(C2CC(=O)C3=C(C2)Nc2ccccc2NC3c2cccc(F)c2)c1 (configuration not stated),25% (inactive)
13,Cc1ccc(C(=O)N2CCC(CCNS(=O)(=O)Cc3ccccc3)CC2)cc1,44.2% (inactive)
14,CCOc1ccc(C2C3=C(CC(C)(C)CC3=O)Nc3ncnn32)cc1 (configuration not stated),-2.23% (inactive)
15,COc1ccc(NC(=O)N2CC3CC(NS(=O)(=O)c4cccs4)C2C3)c(OC)c1 (configuration not stated),9.02% (inactive)
16,Cn1cccc1C(=O)N1CC2CC1CC2NS(=O)(=O)c1cccs1 (configuration not stated),14.1% (inactive)
17,Cc1ccc(NC(=O)CN2CCN(c3ccccn3)CC2)cc1F,2% (inactive)
18,O=C(c1c(F)cccc1F)N1CCN(S(=O)(=O)C2CC2)CC1,-10.4% (inactive)
19,O=C(Nc1ccc(N2CCN(c3ccccc3)C2=O)nc1)c1ccc(F)cc1,1.4% (inactive)
20,CC(C)C(=O)Nc1c2c(nn1-c1ccc(Cl)cc1)CSC2,-5% (inactive)
21,COc1cc(OC)c(OC)cc1CN1CCN(c2ccccc2F)CC1,6.5% (inactive)
22,COc1ccc(C2CC(c3cccc(F)c3)=NN2C(=O)CN2CCCCC2)cc1 (configuration not stated),36.7% (inactive)
23,N#C/C(=C\c1cccs1)c1nc(-c2ccc3c(c2)OCO3)cs1,-4.4% (inactive)
